Consider one molecule from PubChem BioAssay (NCATS).

The structures appear in SMILES notation. A number with no mark means an inactive call. Results filed as inconclusive are left out. Calls of active or inactive are those of the source. Unless noted, calls come from the whole dose curve; as a rule, active = well fitted curve in the direction sought with a large enough effect; inconclusive = small, poorly fitted or top-dose-only effect, or another doubt; inactive = no such curve, though single readings can be large; an effect the other way counts as inactive or inconclusive.

The nature of assay [1]: Validation of Assay for Modulators of Lamin A Splicing (AID 1459; active = well fitted curve in the direction sought with a large enough effect in the signal ratio; the % refers to the signal ratio;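 note: cells exposed to compound for two days before reading; 0% is about no effect; ratio rise marks activators and ratio drop marks inhibitors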). The note with it: Lamin A splicing dual RFP/GFP fluorescence reporter; series mostly up to 9.22 µM. In outline: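 HeLa S3 lamin A-EGFP/DsRed2 stable clone, 600 cells/well, Opti-MEM 2% FBS; compounds by pin tool; 48 hrs, 37 °C/5% CO2; Acumen 488 nm scan, objects 10-100 um; GFP/RFP intensity ratio.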
Assay [2] concerns the target DNA repair nuclease/redox regulator APEX1 (Homo sapiens) (UniProt P27695). Nature of the assay: qHTS Validation Assay for Inhibitors of the Human Apurinic/apyrimidinic Endonuclease 1 (APE1) (AID 1705;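 note: TAMRA fluorescence gain over two minutes as APE1 cuts a quenched THF abasic duplex; % is set by controls: 0 for no effect and ±100 for the full control effect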). The note with it: purified APE1 endonuclease activity, fluorescence, titration; series mostly up to 57.1 µM. In outline:
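qHTS, 1536-well. APE1 + cpd 15 min RT → 50 nM TAMRA/BHQ-2 THF-abasic dsDNA substrate → kinetic fluorescence, 3 reads/60 s; delta(read3−read1) = reaction progress. No-enzyme buffer = negative control.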
In general terms: Quantitative high-throughput screening tests each substance at several concentrations.

The nature of assay [3]: Counterscreen for APE1 Inhibitors: Fluorescent Dye Displacement Validation Assay (AID 1707).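 Note: plate controls were ThO with dsDNA and no compound for no effect and ThO without dsDNA for full effect.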 Conditions: fluorescent dye displacement from DNA; series mostly up to 57.1 µM. In outline:
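Compounds are scored by their ability to displace Thiazole Orange (250 nM) from a 50 nM TAMRA-tagged duplex bearing a tetrahydrofuran abasic site. Buffer is 50 mM Tris-HCl pH7.5, 50mM NaCl, 2 mM MgCl2, 0.01% Tween-20.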

Assay [4] is described as follows: qHTS for differential inhibitors of proliferation of Plasmodium falciparum line 7G8 (AID 1815).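 Note: potency is the fitted concentration of half-maximal effect; parasite growth measured after three days of incubation.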 Conditions: Plasmodium falciparum 7G8 proliferation inhibition; series mostly up to 28.7 µM.
A short description of assay [5]: qHTS for differential inhibitors of proliferation of Plasmodium falciparum line Dd2 (AID 1882).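 Note: compound exposure of 72 h on infected erythrocytes; plate controls were DMSO vehicle for no effect and 0.29 µM artemisinin for full effect; nearly all actives have a fitted effect of over 65% in size.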 Conditions: Potency: Plasmodium falciparum Dd2 proliferation inhibition; series mostly up to 28.7 µM. In a few lines: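 SYBR Green I DNA fluorescence read-out, ex 485/em 535 nm. Signals were normalized to 0.29 uM artemisinin and DMSO wells, then corrected using vehicle-only plates flanking each stack. Parasite growth ran 72 h in erythrocytes before lysis.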

Assay [6] is described as follows: qHTS for differential inhibitors of proliferation of Plasmodium falciparum line W2 (AID 1883).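 Note: potency is the fitted concentration of half-maximal effect; parasites grown with compound for 72 h before lysis and staining.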 The note with it: Potency: Plasmodium falciparum W2 proliferation inhibition; series mostly up to 28.7 µM.
For assay [7], the target named is ATP-dependent DNA helicase Q1 (Homo sapiens) (UniProt P46063). Nature of the assay: qHTS Validation Assay for Inhibitors of RecQ-Like Dna Helicase 1 (RECQ1) (AID 2353).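 Note: plate controls were DMSO vehicle for no effect and enzyme-free control for full effect.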 Conditions: recombinant RECQ1 helicase DNA unwinding assay; series mostly up to 25.6 µM. In a few lines: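 50 nM RECQ1T1 preincubated 15 min with compound in Tris pH 8.0 buffer with MgCl2, DTT, Tween-20 and 2.5 ug/ml poly(dI-dC); started with 200 nM TAMRA/BHQ-2 forked duplex and 2 mM ATP. Unwinding read as fluorescence (525/598 nm), two reads 2 h apart.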
Chain of ATP-dependent DNA helicase Q1 (Homo sapiens) (P46063 whole entry, looked up): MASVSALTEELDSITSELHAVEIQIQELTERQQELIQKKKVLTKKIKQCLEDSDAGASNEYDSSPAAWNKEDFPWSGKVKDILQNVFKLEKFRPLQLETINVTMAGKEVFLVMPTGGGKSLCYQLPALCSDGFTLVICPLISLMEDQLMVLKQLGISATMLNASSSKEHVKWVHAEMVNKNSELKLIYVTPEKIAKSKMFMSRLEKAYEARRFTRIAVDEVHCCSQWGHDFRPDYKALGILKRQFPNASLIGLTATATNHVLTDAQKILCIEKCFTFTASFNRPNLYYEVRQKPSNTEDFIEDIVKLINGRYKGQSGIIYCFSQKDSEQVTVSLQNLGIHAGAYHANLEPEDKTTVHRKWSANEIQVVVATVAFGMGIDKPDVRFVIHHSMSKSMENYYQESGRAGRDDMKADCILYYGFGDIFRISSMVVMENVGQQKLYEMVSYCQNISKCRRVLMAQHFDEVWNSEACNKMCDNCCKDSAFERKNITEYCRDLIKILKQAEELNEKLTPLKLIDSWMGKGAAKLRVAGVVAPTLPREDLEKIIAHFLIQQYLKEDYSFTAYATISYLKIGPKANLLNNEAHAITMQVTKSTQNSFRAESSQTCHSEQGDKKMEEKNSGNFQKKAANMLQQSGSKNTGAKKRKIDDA

Assay [8] in a line: Quantitative high throughput screen for delayed death inhibitors of the malarial parasite plastid, 96 hour incubation (AID 488745). Note: % is set by controls: 0 for no effect and ±100 for the full control effect; nearly all actives have a fitted effect of over 70% in size. The note with it: Plasmodium falciparum growth; series mostly up to 28.7 µM. In a few lines: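 P. falciparum carrying an integrated firefly luciferase reporter, grown in erythrocytes (2% hematocrit, 0.1% parasitemia final) in RPMI 1640/0.5% Albumax, was exposed to compound for 96 h (two generations) at 37 C, 5% CO2. Luminescence decrease indicated growth inhibition.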

Assay [9] can be described thus: Quantitative high throughput screen for delayed death inhibitors of the malarial parasite plastid, 48 hour incubation (AID 488752). Note: % is set by controls: 0 for no effect and ±100 for the full control effect; nearly all actives have a fitted effect of over 65% in size. The note with it: Plasmodium falciparum growth; series mostly up to 28.7 µM. In a few lines:
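Erythrocytes infected with P. falciparum carrying an integrated firefly luciferase reporter (2% hematocrit, 0.1% parasitemia final) were exposed to compounds in RPMI 1640/0.5% Albumax for 48 h at 37 C, 5% CO2. Growth inhibition was scored as reduced luminescence.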

For assay [10], the target named is M-phase phosphoprotein 8 (Homo sapiens) (UniProt Q99549). Nature of the assay: qHTS Validation Assay for Inhibitors for MPP8 Chromodomain Interactions with Methylated Histone Tails (AID 488949).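 Note: 50 nM MPP8 with 50 nM peptide preformed then compounds added for 30 min; AlphaScreen signal from MPP8 chromodomain bound to biotinylated H3K9me3 peptide; top concentration of the series differs between compounds; % is set by controls: 0 for no effect and ±100 for the full control effect; nearly all actives have a fitted effect of over 55% in size.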 Conditions: AlphaScreen MPP8 binding to H3K9me3 peptide; series mostly up to 114 µM. In outline:
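50 nM MPP8 + 50 nM b-H3K9me3 peptide, PBS pH 7.4/0.01% Tween-20, 30 min RT; + cpd 30 min RT; + AlphaScreen donor/Ni-chelate acceptor beads 10 ug/mL final, 30 min dark; luminescence read.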

Assay [11] addresses Thyrotropin receptor (Homo sapiens) (UniProt P16473). Nature of the assay: qHTS Assay for Antagonists of the Thyroid Stimulating Hormone Receptor (AID 488980). Note: 0% is about no effect. Conditions: TSHR-expressing cells, cAMP antagonist read-out; series mostly up to 57.5 µM. In a few lines:
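Readout is cAMP by HTRF competition between cellular cAMP and cAMP-d2 for a cryptate-labelled antibody. Antagonism was assessed in TSHR-transfected HEK293 cells stimulated with 4 nM TSH (EC80, final) in the presence of RO 20-1724.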

In assay [12] the target is Thyrotropin-releasing hormone receptor (Homo sapiens) (UniProt P34981). The assay can be described thus: qHTS for Small Molecule Agonists and Allosteric Enhancers of Human TRH Receptor: Validation Screen for Agonists (AID 493127;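 active = calcium activation more than 3 SD above the typical response in the agonist read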;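 note: intracellular calcium rise by fluo-8 fluorescence before TRH EC20 addition; 0% is about no effect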). The note with it: TRH receptor agonist cell assay; at 2 µM; active compounds read high. In outline: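 TRHR-expressing cells were plated overnight in serum-containing medium, then loaded with fluo-8 calcium dye at room temperature for 30 min–1.5 h. After a 10 s baseline, compound was pin-transferred and calcium fluorescence (ex 480/em 530) read kinetically for agonist response.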
Chain of Thyrotropin-releasing hormone receptor (Homo sapiens) (P34981 whole entry, looked up): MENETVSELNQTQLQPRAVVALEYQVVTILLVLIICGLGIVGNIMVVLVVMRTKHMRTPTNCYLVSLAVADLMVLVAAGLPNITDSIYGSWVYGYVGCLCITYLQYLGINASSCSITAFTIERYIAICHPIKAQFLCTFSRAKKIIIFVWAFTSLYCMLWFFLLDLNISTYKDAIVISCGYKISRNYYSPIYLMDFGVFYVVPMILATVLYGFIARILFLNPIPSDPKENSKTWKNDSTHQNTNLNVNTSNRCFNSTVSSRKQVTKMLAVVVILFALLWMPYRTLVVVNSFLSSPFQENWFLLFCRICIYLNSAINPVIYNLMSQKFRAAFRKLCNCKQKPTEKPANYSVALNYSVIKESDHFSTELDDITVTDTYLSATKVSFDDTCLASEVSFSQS

Assay [13] addresses Galactokinase (Homo sapiens) (UniProt P51570). The assay can be described thus: qHTS Validation Assay for Inhibitors of Human Galactokinase (GALK) (AID 493189). Note: 0% is about no effect. Conditions: purified human GALK enzyme activity, qHTS 7-point titration; series mostly up to 57.5 µM. In outline: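 5 nM GALK / 100 uM galactose / 35 uM ATP, 20 mM HEPES pH8.0, 5 mM MgCl2, 60 mM NaCl, 1 mM DTT, 0.01% BSA (final). RT 1 h; Kinase-Glo Plus luminescence.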

Assay [14] in a line: Validation screen for small molecules that induce DNA re-replication in SW480 colon adenocarcinoma cells (AID 504364). Note: 0% is about no effect. The note with it: DNA re-replication phenotype (high-content imaging); series mostly up to 46.1 µM. In a few lines:
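SW480 cells seeded at 250 per well were exposed to compound or DMSO for 48 hr at 37 C, 5% CO2, then stained with Hoechst for 40 min. DNA content per nucleus was imaged (405 nm ex, 500-530 nm em).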

Assay [15] concerns the target Ubiquitin carboxyl-terminal hydrolase 1 (Homo sapiens) (UniProt O94782). Nature of the assay: Inhibitors of USP1/UAF1: Pilot qHTS (AID 504865).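 Note: rhodamine fluorescence freed from ubiquitin-rhodamine substrate followed over time; top concentration of the series differs between compounds; % is set by controls: 0 for no effect and ±100 for the full control effect; nearly all actives have a fitted effect of over 35% in size.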 The note with it: purified USP1/UAF1, Ub-rhodamine cleavage fluorescence; series mostly up to 114 µM. In outline: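 In 50mM HEPES pH 7.8 containing 0.5mM EDTA, 1mM TCEP, 0.1 mg/ml BSA and 0.01% Tween-20, 1nM USP1/UAF1 is exposed to compound for 15 min, then Ub-Rho (150nM final) is added and fluorescence is read over time.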

Assay [16] addresses DNA dC->dU-editing enzyme APOBEC-3G (Homo sapiens) (UniProt Q9HC16). Nature of the assay: qHTS for inhibitors of Vif-A3G interactions: Validation (AID 588379). Note: 0% is about no effect. Conditions: Vif-A3G protein interaction assay; series mostly up to 46.1 µM. In a few lines: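 HeLa cells stably expressing Vif and A3G-eYFP, 700 cells/well, incubated overnight at 37 deg C, then exposed to compound overnight at 37 deg C. Inhibition of Vif-mediated degradation read as increased yellow fluorescence (Ex 488/Em 500-530) by laser-scanning cytometry.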

Assay [17] concerns Zika virus NS2B-NS3 protease. The assay can be described thus: Primary screen GU AMC qHTS for Zika virus inhibitors (AID 1347154).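 Note: 0% = no-inhibitor control and -100% = no-enzyme control; nearly all actives have a fitted effect of over 70% in size.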 Conditions: Zika NS2B-NS3 unlinked protease, AMC fluorogenic substrate; series mostly up to 54.1 µM. In outline: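 Unlinked Zika NS2B hydrophilic domain/NS3 protease domain noncovalent complex (25 nM final) in 10 mM Tris-HCl pH 8.0, 0.01% Tween 20, with AMC peptide substrate. Fluorescence (ex 340, em 450 nm) change over 15 min, room temperature; percent inhibition fitted to 4-parameter Hill equation.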

Assay [18] is described as follows: Primary qHTS for small molecule stabilizers of the endoplasmic reticulum resident proteome: Secreted ER Calcium Modulated Protein (SERCaMP) assay (AID 1508630). Note: % is set by controls: 0 for no effect and ±100 for the full control effect. The note with it: SH-SY5Y GLuc-SERCaMP (Gaussia luciferase released on ER calcium loss) secretion, thapsigargin, luminescence; series mostly up to 38.4 µM. In a few lines:
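GLuc-SERCaMP-expressing SH-SY5Y cells, pretreated 16 h with compound, are challenged with thapsigargin to empty ER calcium stores; after 4 h, coelenterazine is added directly to the medium and luminescence is imaged.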

Chain of Galactokinase (Homo sapiens) (P51570 whole entry, looked up): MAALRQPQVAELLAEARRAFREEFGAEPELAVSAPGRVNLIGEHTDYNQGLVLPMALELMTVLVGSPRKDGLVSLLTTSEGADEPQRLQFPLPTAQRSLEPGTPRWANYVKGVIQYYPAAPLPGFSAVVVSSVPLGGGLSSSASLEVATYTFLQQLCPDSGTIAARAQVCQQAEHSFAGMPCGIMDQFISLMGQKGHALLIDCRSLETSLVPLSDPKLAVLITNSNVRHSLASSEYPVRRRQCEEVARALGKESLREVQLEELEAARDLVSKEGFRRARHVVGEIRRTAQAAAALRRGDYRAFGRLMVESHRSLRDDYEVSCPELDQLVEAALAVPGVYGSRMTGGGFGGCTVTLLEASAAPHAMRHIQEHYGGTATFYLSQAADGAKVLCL
Chain of M-phase phosphoprotein 8 (Homo sapiens) (Q99549 whole entry, looked up): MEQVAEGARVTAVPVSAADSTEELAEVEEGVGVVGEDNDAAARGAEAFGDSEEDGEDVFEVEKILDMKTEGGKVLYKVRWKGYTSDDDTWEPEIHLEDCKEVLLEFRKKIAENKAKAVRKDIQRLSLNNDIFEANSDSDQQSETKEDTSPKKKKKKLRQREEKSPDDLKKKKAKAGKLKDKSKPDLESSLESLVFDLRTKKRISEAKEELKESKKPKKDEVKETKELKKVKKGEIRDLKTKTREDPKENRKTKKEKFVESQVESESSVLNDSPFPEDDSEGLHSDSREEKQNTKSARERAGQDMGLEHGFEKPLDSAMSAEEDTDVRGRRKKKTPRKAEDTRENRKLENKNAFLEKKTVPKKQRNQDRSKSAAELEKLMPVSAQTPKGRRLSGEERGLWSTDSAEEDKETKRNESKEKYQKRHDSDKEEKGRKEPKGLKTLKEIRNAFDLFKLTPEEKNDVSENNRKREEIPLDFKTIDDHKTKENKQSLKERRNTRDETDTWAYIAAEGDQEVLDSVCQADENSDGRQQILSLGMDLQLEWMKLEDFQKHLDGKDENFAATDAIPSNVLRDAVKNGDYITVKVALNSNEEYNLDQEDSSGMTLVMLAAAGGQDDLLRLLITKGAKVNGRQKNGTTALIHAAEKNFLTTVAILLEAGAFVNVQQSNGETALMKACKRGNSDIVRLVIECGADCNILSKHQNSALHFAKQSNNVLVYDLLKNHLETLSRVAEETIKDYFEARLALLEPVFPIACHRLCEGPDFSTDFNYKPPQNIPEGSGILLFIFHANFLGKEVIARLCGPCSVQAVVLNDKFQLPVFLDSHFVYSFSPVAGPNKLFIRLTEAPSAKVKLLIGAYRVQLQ
Chain of Ubiquitin carboxyl-terminal hydrolase 1 (Homo sapiens) (O94782 whole entry, looked up): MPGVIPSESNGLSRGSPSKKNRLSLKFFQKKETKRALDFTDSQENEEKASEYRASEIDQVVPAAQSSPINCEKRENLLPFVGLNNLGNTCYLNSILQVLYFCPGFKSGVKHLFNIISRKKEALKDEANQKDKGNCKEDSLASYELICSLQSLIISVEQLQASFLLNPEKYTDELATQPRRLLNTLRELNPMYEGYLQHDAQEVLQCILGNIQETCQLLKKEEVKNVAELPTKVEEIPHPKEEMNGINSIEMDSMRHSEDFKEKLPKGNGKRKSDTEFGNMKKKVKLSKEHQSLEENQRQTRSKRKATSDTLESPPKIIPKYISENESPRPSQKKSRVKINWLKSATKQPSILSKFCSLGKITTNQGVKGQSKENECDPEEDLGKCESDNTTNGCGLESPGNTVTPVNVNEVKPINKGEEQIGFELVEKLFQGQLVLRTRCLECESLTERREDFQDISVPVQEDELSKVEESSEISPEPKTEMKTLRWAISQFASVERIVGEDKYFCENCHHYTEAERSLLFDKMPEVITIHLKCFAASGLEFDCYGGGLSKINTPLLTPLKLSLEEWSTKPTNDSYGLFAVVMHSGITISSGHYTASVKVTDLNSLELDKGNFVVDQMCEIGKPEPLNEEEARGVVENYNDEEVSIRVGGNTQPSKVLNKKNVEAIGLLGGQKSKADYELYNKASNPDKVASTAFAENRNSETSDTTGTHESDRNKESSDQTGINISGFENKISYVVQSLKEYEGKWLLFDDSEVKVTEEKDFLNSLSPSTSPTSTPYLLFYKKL
Chain of DNA dC->dU-editing enzyme APOBEC-3G (Homo sapiens) (Q9HC16 whole entry, looked up): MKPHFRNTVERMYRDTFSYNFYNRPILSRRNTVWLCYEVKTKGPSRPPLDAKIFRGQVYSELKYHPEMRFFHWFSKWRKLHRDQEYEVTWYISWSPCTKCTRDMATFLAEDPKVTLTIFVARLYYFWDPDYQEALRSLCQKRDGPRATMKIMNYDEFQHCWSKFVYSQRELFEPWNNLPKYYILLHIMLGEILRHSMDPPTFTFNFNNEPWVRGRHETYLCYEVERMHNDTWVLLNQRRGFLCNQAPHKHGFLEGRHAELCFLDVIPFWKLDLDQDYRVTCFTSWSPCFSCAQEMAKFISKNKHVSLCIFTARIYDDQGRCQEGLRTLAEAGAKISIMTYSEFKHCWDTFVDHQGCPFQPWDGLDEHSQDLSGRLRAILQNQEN
Chain of Thyrotropin receptor (Homo sapiens) (P16473 whole entry, looked up): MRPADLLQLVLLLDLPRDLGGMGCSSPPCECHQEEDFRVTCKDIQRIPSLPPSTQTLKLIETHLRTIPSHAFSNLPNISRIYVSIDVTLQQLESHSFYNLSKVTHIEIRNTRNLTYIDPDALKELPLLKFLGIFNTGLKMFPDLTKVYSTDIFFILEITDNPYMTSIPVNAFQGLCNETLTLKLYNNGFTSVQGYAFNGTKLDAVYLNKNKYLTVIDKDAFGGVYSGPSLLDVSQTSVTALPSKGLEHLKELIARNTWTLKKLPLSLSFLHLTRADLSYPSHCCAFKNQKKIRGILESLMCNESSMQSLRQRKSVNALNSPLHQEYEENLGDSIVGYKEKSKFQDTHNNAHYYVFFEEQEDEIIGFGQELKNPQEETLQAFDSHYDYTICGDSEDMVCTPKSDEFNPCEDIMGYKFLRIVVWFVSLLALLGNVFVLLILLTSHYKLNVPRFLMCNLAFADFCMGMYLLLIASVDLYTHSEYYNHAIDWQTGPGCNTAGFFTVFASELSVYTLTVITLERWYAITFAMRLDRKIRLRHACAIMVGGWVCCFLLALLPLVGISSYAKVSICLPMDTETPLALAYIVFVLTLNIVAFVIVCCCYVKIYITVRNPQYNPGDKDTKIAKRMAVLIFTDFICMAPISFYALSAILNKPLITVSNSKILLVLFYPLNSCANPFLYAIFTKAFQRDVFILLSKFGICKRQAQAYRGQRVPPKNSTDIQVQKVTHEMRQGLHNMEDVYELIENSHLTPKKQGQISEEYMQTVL
Chain of DNA repair nuclease/redox regulator APEX1 (Homo sapiens) (P27695 whole entry, looked up): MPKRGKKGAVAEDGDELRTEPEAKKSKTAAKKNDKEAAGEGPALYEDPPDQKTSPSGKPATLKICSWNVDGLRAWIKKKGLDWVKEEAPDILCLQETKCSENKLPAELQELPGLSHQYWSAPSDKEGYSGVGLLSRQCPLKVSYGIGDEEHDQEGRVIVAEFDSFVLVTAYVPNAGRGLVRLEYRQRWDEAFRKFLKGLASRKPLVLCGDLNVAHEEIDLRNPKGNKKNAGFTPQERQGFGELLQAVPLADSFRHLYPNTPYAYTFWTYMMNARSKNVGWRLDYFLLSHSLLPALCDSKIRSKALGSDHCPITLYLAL

For `NCCCCCCNS(=O)(=O)c1cccc2c(Cl)cccc12`, the molecule was called inactive in assay [1], in assay [11], in [13] and in [14]. For the same molecule, the Potency entry in assay [2], in assay [3], in assay [5], in [7], in assay [8] and in assay [9] was “inactive” each time. Further, the Potency result in [10], in assay [15], in assay [16], in [17] and in assay [18] was “inactive” throughout. Besides, the Potency in assay [4] was 11.2 µM (active); in assay [6], 12.6 µM (active). The activation in [12] is 2.44%.
